Results on one sequence are retold here after PMC7862700, “An all-to-all approach to the identification of sequence-specific readers for epigenetic DNA modifications on cytosine”.

Experiment in all cases: DAPPL (digital affinity profiling via proximity ligation, sequencing); 10 mM Tris-HCl pH 7.5, 50 mM NaCl, 1 mM DTT, 4% glycerol, room temperature, 30 min; GST-TFs on glutathione beads, 16-mer random dsDNA library, 0.1% formaldehyde crosslink after washing; high values mean tight binding
Holding throughout (conditions): protein: recombinant; tags: N-terminal GST; dsDNA, one strand shown

One assay concerns the target T1, FLI1 (Homo sapiens, UniProt Q01543 1-452).
T1 sequence: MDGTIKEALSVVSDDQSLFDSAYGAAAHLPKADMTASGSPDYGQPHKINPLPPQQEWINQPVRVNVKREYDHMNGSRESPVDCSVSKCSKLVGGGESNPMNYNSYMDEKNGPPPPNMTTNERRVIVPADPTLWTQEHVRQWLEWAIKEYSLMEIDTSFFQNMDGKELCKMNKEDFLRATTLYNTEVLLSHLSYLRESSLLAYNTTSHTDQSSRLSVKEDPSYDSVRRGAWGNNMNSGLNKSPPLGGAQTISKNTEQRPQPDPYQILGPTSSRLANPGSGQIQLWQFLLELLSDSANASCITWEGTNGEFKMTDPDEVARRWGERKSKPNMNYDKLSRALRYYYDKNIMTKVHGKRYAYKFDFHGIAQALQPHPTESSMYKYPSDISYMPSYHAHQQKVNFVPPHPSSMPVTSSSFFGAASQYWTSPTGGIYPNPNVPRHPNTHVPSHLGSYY
Summed up:
(§1)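 Sequencing on an Illumina NextSeq500 followed washing, crosslinking with 0.1% formaldehyde, proximity ligation (BsaI/T4 ligase, 1 h, 37 °C) and PCR amplification of pools that had been incubated for 30 min at room temperature with 200 nmole of a random double-stranded 16-mer DNA library in Tris/NaCl/DTT/glycerol buffer. Each pool held DNA-barcoded human transcription factors, expressed in yeast as GST fusions and captured on glutathione beads, plus a tag-only sample. Binding signal is a hexamer's read frequency for a factor divided by its frequency in the tag-only sample.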

In a further assay the target is T2, ELK1 (Homo sapiens, UniProt P19419 1-428).
T2 sequence: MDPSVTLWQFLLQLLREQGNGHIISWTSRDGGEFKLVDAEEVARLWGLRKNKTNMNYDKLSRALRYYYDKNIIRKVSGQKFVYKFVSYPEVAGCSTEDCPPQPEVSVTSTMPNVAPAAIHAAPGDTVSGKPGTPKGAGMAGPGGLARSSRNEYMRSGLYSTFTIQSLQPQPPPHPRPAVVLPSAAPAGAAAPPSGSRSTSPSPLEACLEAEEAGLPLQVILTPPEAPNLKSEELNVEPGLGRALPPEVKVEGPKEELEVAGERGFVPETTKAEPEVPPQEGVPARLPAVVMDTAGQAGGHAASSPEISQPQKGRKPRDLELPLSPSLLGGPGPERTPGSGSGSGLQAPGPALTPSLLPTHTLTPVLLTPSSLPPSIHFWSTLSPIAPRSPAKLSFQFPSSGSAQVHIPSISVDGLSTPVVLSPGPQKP
Summed up: as §1

In another assay the target is T3, GABPA (Homo sapiens, UniProt Q06546 1-454).
T3 sequence: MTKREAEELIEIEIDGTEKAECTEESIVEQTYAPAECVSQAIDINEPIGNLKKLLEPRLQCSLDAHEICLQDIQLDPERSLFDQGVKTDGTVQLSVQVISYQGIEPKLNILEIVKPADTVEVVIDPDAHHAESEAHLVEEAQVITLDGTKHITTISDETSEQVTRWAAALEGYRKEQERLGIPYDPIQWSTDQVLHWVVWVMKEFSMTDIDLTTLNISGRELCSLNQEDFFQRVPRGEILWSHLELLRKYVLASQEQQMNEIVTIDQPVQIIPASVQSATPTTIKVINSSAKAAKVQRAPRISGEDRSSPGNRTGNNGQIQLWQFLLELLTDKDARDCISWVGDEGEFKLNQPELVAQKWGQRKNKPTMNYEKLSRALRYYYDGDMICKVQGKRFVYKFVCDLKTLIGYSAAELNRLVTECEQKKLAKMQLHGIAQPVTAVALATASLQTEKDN
The essentials:
as §1

A further assay addresses T4, ERG (Homo sapiens, UniProt P11308 1-479).
T4 sequence: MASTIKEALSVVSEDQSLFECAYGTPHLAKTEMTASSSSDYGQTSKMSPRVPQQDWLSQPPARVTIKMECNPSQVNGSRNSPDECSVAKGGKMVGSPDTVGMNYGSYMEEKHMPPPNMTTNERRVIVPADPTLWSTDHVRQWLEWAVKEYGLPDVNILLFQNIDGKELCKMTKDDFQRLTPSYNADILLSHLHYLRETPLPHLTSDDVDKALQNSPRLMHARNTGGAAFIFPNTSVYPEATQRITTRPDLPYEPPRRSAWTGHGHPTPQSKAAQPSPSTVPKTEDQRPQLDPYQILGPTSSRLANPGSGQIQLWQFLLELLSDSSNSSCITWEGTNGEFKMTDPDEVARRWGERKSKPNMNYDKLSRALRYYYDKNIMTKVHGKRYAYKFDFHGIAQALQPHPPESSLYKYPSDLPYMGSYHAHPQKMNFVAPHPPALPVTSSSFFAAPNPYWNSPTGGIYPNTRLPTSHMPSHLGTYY
Summed up:
as §1

For the next assay, the target named is ELF1 (Homo sapiens, UniProt P32519 1-619). The essentials: as §1
Another assay concerns the target T5, EHF (Homo sapiens, UniProt Q9NZC4 1-300).
T5 sequence: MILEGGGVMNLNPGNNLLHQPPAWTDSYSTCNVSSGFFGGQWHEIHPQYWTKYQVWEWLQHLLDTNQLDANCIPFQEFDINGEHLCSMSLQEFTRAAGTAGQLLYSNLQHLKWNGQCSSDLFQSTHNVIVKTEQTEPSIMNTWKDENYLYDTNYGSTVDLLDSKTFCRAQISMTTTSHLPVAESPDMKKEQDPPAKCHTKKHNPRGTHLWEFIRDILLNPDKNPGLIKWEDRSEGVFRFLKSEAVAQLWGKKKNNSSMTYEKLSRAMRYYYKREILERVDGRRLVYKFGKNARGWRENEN
Summed up:
as §1

A further assay deals with SPI1 (Homo sapiens, UniProt P17947 1-270). Summed up:
as §1

For a further assay, the target named is T6, ELK3 (Homo sapiens, UniProt P41970 1-407).
T6 sequence: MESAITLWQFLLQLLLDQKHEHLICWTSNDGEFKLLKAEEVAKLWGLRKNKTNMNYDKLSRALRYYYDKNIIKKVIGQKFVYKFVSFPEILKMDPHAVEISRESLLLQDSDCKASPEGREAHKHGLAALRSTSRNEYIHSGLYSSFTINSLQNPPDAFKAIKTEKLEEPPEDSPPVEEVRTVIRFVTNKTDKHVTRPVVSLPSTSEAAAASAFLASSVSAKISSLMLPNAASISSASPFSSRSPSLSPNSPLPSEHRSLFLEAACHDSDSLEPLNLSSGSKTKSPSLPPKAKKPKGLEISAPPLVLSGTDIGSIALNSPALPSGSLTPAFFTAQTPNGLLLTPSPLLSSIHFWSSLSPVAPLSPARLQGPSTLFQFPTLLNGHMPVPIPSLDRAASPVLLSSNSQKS
The essentials: as §1

In the next assay the target is T7, FEV (Homo sapiens, UniProt Q99581 1-238).
T7 sequence: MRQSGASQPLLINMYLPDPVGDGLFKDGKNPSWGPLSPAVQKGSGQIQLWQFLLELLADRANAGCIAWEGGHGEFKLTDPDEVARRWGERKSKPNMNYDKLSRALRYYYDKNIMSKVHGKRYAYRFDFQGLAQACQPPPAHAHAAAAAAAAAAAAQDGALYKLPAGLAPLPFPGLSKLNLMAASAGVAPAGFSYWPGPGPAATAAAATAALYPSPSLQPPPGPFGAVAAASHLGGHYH
The essentials: as §1

Another assay has as its target ETV5 (Homo sapiens, UniProt P41161 1-510). Summed up:
as §1

A further assay concerns the target T8, SPIC (Homo sapiens, UniProt Q8N5J4 1-248).
T8 sequence: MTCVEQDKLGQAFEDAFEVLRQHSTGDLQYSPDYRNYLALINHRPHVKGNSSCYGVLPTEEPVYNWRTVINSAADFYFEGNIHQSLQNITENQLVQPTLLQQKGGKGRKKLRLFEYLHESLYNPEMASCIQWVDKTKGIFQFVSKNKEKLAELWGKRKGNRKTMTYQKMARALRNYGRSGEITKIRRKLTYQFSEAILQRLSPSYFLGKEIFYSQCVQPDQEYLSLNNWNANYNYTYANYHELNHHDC
The essentials:
as §1

The target in a further assay is ELF4 (Homo sapiens, UniProt Q99607 1-663). The essentials: as §1
For a further assay, the target named is T9, ELK4 (Homo sapiens, UniProt P28324-2 1-405).
T9 sequence: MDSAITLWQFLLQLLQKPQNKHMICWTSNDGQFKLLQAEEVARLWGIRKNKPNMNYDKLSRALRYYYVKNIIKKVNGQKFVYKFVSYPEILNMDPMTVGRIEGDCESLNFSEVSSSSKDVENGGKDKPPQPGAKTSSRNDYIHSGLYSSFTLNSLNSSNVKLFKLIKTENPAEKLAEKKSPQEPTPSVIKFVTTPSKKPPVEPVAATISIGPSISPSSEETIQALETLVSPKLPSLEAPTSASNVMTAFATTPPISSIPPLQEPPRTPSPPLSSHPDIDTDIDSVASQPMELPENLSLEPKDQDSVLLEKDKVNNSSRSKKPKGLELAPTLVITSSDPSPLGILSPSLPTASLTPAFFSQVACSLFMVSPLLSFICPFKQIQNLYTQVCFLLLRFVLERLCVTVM
The essentials: as §1

The target in a further assay is T10, ELF3 (Homo sapiens, UniProt P78545 1-371).
T10 sequence: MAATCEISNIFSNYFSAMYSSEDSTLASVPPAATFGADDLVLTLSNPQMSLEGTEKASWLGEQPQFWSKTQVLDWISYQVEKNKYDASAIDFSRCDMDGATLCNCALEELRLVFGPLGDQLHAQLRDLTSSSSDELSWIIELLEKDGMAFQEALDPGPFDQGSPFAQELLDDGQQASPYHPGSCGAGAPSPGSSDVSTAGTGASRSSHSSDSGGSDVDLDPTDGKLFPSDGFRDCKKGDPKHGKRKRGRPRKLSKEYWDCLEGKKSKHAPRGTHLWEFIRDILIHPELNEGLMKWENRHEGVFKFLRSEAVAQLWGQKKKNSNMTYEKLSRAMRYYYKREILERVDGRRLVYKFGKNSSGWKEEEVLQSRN
Summed up:
as §1

For the next assay, the target named is ETV1 (Homo sapiens, UniProt P50549 1-477). The essentials: as §1
Sequence of ETV1 (P50549 whole entry): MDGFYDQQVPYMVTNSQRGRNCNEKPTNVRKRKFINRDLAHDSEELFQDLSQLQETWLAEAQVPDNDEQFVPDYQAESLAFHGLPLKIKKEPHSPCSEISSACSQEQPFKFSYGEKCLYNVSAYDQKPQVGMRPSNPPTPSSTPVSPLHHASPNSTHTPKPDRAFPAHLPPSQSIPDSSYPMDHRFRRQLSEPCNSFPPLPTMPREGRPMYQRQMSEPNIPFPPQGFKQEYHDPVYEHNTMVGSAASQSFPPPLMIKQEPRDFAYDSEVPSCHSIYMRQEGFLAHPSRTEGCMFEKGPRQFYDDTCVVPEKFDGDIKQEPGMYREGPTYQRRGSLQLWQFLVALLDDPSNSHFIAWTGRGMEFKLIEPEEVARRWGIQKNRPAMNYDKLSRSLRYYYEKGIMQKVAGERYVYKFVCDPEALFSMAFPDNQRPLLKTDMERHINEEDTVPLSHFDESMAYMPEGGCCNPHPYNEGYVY

Sequence of ETV5 (P41161 whole entry): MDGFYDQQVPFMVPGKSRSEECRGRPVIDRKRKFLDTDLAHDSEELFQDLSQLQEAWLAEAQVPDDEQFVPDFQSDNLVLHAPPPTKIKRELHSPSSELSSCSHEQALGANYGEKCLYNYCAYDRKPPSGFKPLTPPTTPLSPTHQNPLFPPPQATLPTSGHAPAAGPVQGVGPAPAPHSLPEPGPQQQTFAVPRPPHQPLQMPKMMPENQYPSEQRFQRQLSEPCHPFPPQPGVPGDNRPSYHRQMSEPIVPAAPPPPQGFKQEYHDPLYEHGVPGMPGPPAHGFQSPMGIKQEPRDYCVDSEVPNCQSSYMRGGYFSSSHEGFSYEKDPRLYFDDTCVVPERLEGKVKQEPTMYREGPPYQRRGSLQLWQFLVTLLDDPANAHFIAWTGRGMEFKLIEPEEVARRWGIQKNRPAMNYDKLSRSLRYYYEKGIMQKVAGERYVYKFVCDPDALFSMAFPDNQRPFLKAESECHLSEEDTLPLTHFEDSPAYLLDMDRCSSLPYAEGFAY
Sequence of ELF1 (P32519 whole entry): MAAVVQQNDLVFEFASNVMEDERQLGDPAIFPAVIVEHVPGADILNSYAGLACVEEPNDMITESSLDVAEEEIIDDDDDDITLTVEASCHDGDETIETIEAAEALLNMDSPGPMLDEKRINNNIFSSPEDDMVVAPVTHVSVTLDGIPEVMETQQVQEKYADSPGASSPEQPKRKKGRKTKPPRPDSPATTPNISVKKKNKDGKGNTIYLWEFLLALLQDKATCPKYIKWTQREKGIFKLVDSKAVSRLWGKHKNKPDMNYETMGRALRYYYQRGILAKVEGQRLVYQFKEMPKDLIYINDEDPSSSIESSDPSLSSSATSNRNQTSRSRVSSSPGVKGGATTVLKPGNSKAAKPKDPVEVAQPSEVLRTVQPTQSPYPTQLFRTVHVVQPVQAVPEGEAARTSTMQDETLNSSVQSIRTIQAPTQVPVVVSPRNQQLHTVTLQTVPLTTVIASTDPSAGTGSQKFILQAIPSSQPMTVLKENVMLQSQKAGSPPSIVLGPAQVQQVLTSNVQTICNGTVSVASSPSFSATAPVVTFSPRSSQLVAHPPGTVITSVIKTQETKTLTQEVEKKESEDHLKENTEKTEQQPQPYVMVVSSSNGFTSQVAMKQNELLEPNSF
Sequence of ELF4 (Q99607 whole entry): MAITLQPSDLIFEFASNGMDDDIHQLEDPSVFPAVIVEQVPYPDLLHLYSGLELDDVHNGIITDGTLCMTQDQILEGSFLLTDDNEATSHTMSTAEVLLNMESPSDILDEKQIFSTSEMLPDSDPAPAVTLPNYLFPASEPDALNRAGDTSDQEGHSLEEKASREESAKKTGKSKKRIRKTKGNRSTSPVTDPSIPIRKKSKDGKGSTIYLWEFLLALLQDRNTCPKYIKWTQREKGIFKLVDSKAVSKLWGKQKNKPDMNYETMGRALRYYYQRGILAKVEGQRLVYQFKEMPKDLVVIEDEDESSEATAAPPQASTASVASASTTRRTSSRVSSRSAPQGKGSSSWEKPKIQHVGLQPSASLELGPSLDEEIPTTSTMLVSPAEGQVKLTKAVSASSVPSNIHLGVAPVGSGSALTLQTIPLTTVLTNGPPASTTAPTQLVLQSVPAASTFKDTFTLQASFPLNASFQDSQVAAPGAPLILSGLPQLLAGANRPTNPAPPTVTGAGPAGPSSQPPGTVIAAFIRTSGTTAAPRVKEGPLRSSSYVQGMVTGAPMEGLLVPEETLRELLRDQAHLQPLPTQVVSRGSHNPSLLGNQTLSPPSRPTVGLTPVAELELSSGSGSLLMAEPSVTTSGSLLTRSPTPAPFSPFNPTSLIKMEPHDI

Take GATATG: the binding signal in the assay with FLI1 is 1.15 fold enrichment (6-mer frequency, TF over GST control); with ELK1, 1.06 fold enrichment (6-mer frequency, TF over GST control); in the assay with GABPA, 1.07 fold enrichment (6-mer frequency, TF over GST control); with ERG, 1.11 fold enrichment (6-mer frequency, TF over GST control); in the assay with ELF1 it was 1.03 fold enrichment (6-mer frequency, TF over GST control); with EHF it was 1.12 fold enrichment (6-mer frequency, TF over GST control). The binding signal with SPI1 was 1.06 fold enrichment (6-mer frequency, TF over GST control); in the assay with ELK3, 1.04 fold enrichment (6-mer frequency, TF over GST control); with FEV it was 1.08 fold enrichment (6-mer frequency, TF over GST control); with ETV5 it was 1.1 fold enrichment (6-mer frequency, TF over GST control); in the assay with SPIC it was 1.23 fold enrichment (6-mer frequency, TF over GST control); with ELF4, 1.11 fold enrichment (6-mer frequency, TF over GST control). The binding signal is 1.07 fold enrichment (6-mer frequency, TF over GST control) with ELK4; 1.08 fold enrichment (6-mer frequency, TF over GST control) in the assay with ELF3; 1.03 fold enrichment (6-mer frequency, TF over GST control) with ETV1.
